The entries come from a sample that favours hits as a whole.
OTUD3 block: human OTUD3 deubiquitinase inhibition. Q5T2D3. purified OTUD3, Ub-rhodamine fluorescence, 2 h. inhibition, % at 25 µM. 0.7% of 47,000 active. AID 1645858
UCHL1 block: blocks human UCHL1 ubiquitin-rhodamine cleavage; P09936; purified UCHL1, Ub-rhodamine cleavage fluorescence; inhibition, % at 20 µM; 0.2% of 47,000 active
Target sequence (P09936 whole entry, looked up): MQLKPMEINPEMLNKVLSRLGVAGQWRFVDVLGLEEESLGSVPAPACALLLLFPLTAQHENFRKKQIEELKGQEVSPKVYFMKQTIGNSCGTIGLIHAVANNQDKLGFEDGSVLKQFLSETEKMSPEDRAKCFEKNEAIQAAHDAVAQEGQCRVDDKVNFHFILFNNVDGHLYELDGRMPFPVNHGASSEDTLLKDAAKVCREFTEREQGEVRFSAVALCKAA
Numbers without * were called inactive. Rule as the data show it: active = inhibition above about 30%; inactive = the rest.

SMILES	OTUD3 block	UCHL1 block
Cc1nnc(-c2ccc3ccn(CC(=O)NC4CCCC4)c3c2)o1	-5.8	-1.4
Cc1ccc(NC(=O)Cc2nnc3c(-c4nc(C5CC5)no4)cccn23)c(C)c1	-13.2	9.2
CCc1nc2c(C#N)c(-c3ccc(Cl)cc3)ccn2n1	32.5*	6.6
O=C(NCc1ccc(F)cc1)c1cnc2ccccc2n1	-9.4	-3.4
CC(OC(=O)c1c2c(nc3ccccc13)CCCC2)C(=O)Nc1ccc(N(C)C)cc1 (configuration not stated)	-18.4	-0.7
CCOC(=O)c1cc2c(ccn2C)n1Cc1cccc2ccccc12	-0.9	2.2
Cc1cc(O)c2c3c(c(O)cc2c1)C(=O)c1c(O)cccc1C3=O	66.8*	67.2*
Clc1ccc2oc(-c3cccs3)nc2c1	-2.2	-1.0
CCCC(O)CCCCCCCc1cc(O)cc(O)c1C(=O)OC(CCC)CCCCCCCc1cc(O)cc(O)c1 (configuration not stated)	19.0	5.6
Cc1ccc(NC(=O)Cc2nnc3c(-c4nc(C5CC5)no4)cccn23)cc1F	7.5	31.5*
CCCCNC(=O)CCCn1c(=O)c2ccccc2n(CC(=O)NCCC2=CCCCC2)c1=O	9.8	0.0
O=[N+]([O-])c1ccc(N2CCN(CC(O)c3ccc4c(c3)CCN4)CC2)cc1 (configuration not stated)	-5.8	-0.8
COCCCNC(=O)c1ccc(Cn2c(=O)c3ccccc3n(CC(=O)NCc3ccco3)c2=O)cc1	-16.7	-10.9
CC/C=C\C/C=C\C/C=C\CCCCCCCC(=O)O	72.9*	34.8*
NC(=O)c1ccccc1NCc1cc(=O)n2cc(Cl)ccc2n1	-28.9	-17.9
CC1CCN(c2nnc(-c3nc(C4CC4)no3)c3ccccc23)CC1	31.0*	5.4
O=C(NCc1ccc2c(c1)OCO2)c1nn(C23CC4CC(CC(C4)C2)C3)cc1[N+](=O)[O-]	32.6*	6.2
Cc1ccc(CNC(=O)c2cnc3ccccc3n2)cc1	30.2*	-1.9
CCc1nc2c(c(=O)c3ccccc3n2C)c(=O)n1-c1ccc(C)cc1	1.4	32.9*
COCCNC(=O)Cn1c(=O)n(Cc2ccc(C(=O)NCc3ccc(C)cc3)cc2)c(=O)c2ccccc21	47.5*	5.8
COc1ccccc1CNC(=O)C1CCCN(S(=O)(=O)Cc2ccc(Cl)cc2)C1 (configuration not stated)	20.3	2.0
CC(OC(=O)c1c2c(nc3ccccc13)CCCCC2)C(=O)Nc1ccc2ccccc2c1 (configuration not stated)	42.8*	4.3
O=C(NCc1ccncc1)c1ccc(-n2cccn2)c(C#Cc2cccnc2)c1	-5.3	-0.3
Cc1nnc(C(=O)Nc2cccc(C(=O)NCCN3CCCCCC3)c2)s1	-172.1	-39.2
Nc1ccc2oc(-c3cccc(-c4nc5cc(N)ccc5o4)n3)nc2c1	39.7*	22.9
SMILES	OTUD3 block	UCHL1 block
CCc1cc2c(=O)n(Cc3ccco3)c(SCC(=O)Nc3ccccc3O)nc2s1	5.9	6.0
COc1ccccc1NC(=O)c1ccc(S(=O)(=O)N(C)Cc2ccccc2)cc1	16.9	5.7
Fc1ccc(CNc2nn3c(-c4cccnc4)cnc3s2)cc1	-3.0	-0.7
O=C(CSc1n[nH]c2nc3ccccc3n12)Nc1ccc2[nH]c(=O)[nH]c2c1	5.6	5.1
O=C(CCCCn1c(=O)c2ccccc2n(CC(=O)NCCC2=CCCCC2)c1=O)NCc1ccc2c(c1)OCO2	-0.8	0.3
O=C(CCn1c(=O)c2sccc2n(Cc2ccc([N+](=O)[O-])cc2)c1=O)NCc1ccccc1	44.1*	10.1
CCn1cc(NC(=O)CN2CCC3(CC=CCOC3)CC2)c(C)n1	45.7*	-0.3
O=C(CN1C(=O)COc2ccc(Cl)cc21)Nc1cccc2ncccc12	-15.0	5.6
O=C(COC(=O)c1cc2ccccc2cc1O)Nc1ccc(Cl)cn1	0.4	-10.9
O=C1c2ccccc2-c2nnc(-c3ccncc3)cc21	15.7	16.1
C[C@@H]1OC2=C(C(=O)c3cccc(O)c3C2=O)[C@H](O)[C@@H]1O	67.2*	32.2*
CCCCC[C@H](O)/C=C/C=C/CCCCCCCC(=O)O	21.1	0.0
Cc1ccc(CNc2nc(-c3cccnc3)nn2S(C)(=O)=O)cc1	4.2	2.9
COc1ccc(N(C)S(=O)(=O)c2cccc(C(=O)OC(C)C(=O)Nc3cccc(C(C)=O)c3)c2)cc1 (configuration not stated)	4.1	4.1

Screening data (PubChem BioAssay)
